Data: ChEMBL document CHEMBL3988442, “University of Dundee, Small-Polar-MMV Screening Library” (2021)
The whole screen tested about 48,000 compounds, of which about 13,000 (27%) showed an effect of 50% or more. The list shows a part of the results.

System: Wolbachia pipientis
Experiment: Anti-Wolbachia Cell-Based Screen
Type: functional
Design: scale not given: in the data most compounds retested in dose-response had high values
Details: 5 µM

Compared with `C=C(C)COc1cccc(CNC(COC)c2ccnn2C)c1` (stereo not drawn), `CN(Cc1ccccc1)c1ncccc1CNC(=O)c1ccnn1C` is lower in “Percent Effect” value: 4.309% for the first, -0.05459% for the second.

Going from `Cn1c(Cn2cccn2)nnc1C1CCN(Cc2cccnc2N)CC1` to `Cn1cnnc1C1CCN(c2nc3ccccc3o2)CC1`, the “Percent Effect” value falls from -0.4084% to -4.492%.

First: Cc1cc(C2CCCN2C(=O)c2cc3c(s2)CCC3)on1 (stereo not drawn)
Second: O=C(c1cc2c(s1)CCC2)N1CCCC(c2cnccn2)C1 (stereo not drawn)
The “Percent Effect” value of the first is lower: 4.731% for the first, 144.9% for the second.

Going from `CN(C)c1cc2c(nn1)CCN(C(=O)c1cc3c(s1)CCC3)C2` to `CN(C)c1cc2c(nn1)CCN(C(=O)Cc1ccc3c(c1)CCO3)C2`, the “Percent Effect” value falls from 9.509% to -10.79%.

Going from `O=C(c1cc2c(s1)CCC2)N1CCC(c2ccncc2)CC1` to `CCn1cnnc1C1CCN(C(=O)c2cc3c(s2)CCC3)CC1`, the “Percent Effect” value falls from 202.7% to -8.588%.

Going from `COc1ccc(Cl)cc1-c1cc(NC(=O)CNC(=O)C2CC2)[nH]n1` to `Cc1nc(Oc2ccccc2Cl)sc1C(=O)O`, the “Percent Effect” value rises from -9.759% to 98.65%.

Compared with `CCn1cc(CN2CCC(N3CCC(O)CC3)CC2)cc1C#N`, `CCn1ccc(C(=O)N2CCCN(Cc3ccccc3F)CC2)cc1=O` is lower in “Percent Effect” value: 0% for the first, -3.557% for the second.

Compared with `Cc1csc(C(C)(C)NCC(=O)N2CCCC(C(N)=O)C2)n1` (stereo not drawn), `Cc1nc(NC(=O)OC(C)(C)C)sc1C(=O)O` is higher in “Percent Effect” value: -19.83% for the first, 0.0995% for the second.

Going from `CN(c1ccc(C(N)=O)nn1)C1CCC1` to `CN(Cc1nnc2n1CCC2)C(=O)Cc1ccc2c(c1)OCCO2`, the “Percent Effect” value falls from 4.967% to -1.07%.

Going from `OCCc1cn(CC2CCCN(Cc3nccs3)C2)nn1` (stereo not drawn) to `CCCc1cc(N2CCCC2Cn2cc(C)cn2)n2ncnc2n1` (stereo not drawn), the “Percent Effect” value rises from -2.093% to -1.643%.

Compared with `CC(C)C(=O)NS(=O)(=O)c1ccc2c(c1)N(C)CCC2`, `CN1CCCc2cc(CNC(=O)c3cc[n+]([O-])cc3)ccc21` is higher in “Percent Effect” value: -5.146% for the first, 106.3% for the second.

Compared with `Cc1ccc(C(=O)NCc2ccc(N3CCNC(=O)C3)c(F)c2)cc1`, `CN1CCCc2cc(CNC(=O)c3ccncc3)ccc21` is higher in “Percent Effect” value: -3.953% for the first, 7.884% for the second.

First: CN1CCCc2cc(CNC(=O)c3ccc(-n4cnnc4)cc3)ccc21
Second: Cc1nc(CNC(=O)Nc2ccc3c(c2)CCCN3C)sc1C
The “Percent Effect” value of the first is higher: 119.3% for the first, 18.83% for the second.

Compared with `COCC(=O)N[C@H]1C[C@@H](Cc2cc(CN3CCOCC3)on2)C1(C)C`, `O=C(NCCN1CCOCC1)NCC(O)c1cccc(F)c1` (stereo not drawn) is higher in “Percent Effect” value: -1.513% for the first, -0.6049% for the second.

Compared with `CCCn1cnc2c1CN(S(=O)(=O)Cc1ccccc1)[C@H](C(=O)OC)C2`, `O=C(NCCc1ccccc1)NCC(O)c1cccc(F)c1` (stereo not drawn) is higher in “Percent Effect” value: -5.674% for the first, 91.4% for the second.

Compared with `CCc1noc(CCCC(=O)Nc2cc(C(F)(F)F)c[nH]c2=O)n1`, `O=C(Cc1ccc2c(c1)OCC2)Nc1nc(C(F)(F)F)n[nH]1` is higher in “Percent Effect” value: 7.764% for the first, 131.9% for the second.

First: Cc1nc(NCCSc2nnc(C)s2)c2cccnc2n1
Second: CCOC(=O)CCNC(=O)c1cccc2ccc(C)nc12
The “Percent Effect” value of the first is lower: -15.89% for the first, -7.02% for the second.

Compared with `COc1ccc(CCNC(=O)NCC(O)c2cccc(F)c2)cc1` (stereo not drawn), `O=C(NCCc1ccc(F)cc1)NCC(O)c1cccc(F)c1` (stereo not drawn) is lower in “Percent Effect” value: 127.5% for the first, 98.05% for the second.

Compared with `Cc1nc(CCNC(=O)NCC(O)c2cccc(Cl)c2)cs1` (stereo not drawn), `O=C(NCCc1cccs1)NCC(O)c1cccc(F)c1` (stereo not drawn) is higher in “Percent Effect” value: 5.885% for the first, 94.53% for the second.

First: O=C(NCC(O)c1cccc(F)c1)c1sccc1OC(F)F (stereo not drawn)
Second: Cc1cc(OC(F)F)c(C(=O)NCC(O)c2cccc(F)c2)s1 (stereo not drawn)
The “Percent Effect” value of the first is higher: 13.48% for the first, -16.7% for the second.

Going from `CC(C)COCCCNC(=O)NCC(O)c1cccc(F)c1` (stereo not drawn) to `O=C(NCCc1cccc(F)c1)NCC(O)c1cccc(F)c1` (stereo not drawn), the “Percent Effect” value falls from 93.97% to 4.017%.

Compared with `O=C(CN1CCCS(=O)(=O)CC1)NCc1ccccc1F`, `O=C(c1cccc(CNS(=O)(=O)c2ccccc2F)c1)N1CCCC1` is higher in “Percent Effect” value: -8.655% for the first, 1.767% for the second.

First: Cc1ccc(CNC(=O)NC2CCN(CC(F)F)CC2)cc1
Second: O=C(Cc1ccc2c(c1)OCCO2)NC1CCN(CC(F)F)CC1
The “Percent Effect” value of the first is lower: -0.1084% for the first, 2.104% for the second.

Compared with `CCOc1ccc(CN(C)C2CCN(c3cc(C)nn3C)C2=O)cc1` (stereo not drawn), `Cc1nc(COc2ccc(N(C)S(C)(=O)=O)cc2)sc1C` is higher in “Percent Effect” value: -7.061% for the first, 78.79% for the second.

Compared with `Cc1ccc(-n2nnc(CC(=O)N3CCSCC3)c2C)cc1`, `Cc1nc(-c2ccccc2F)sc1C(=O)N1CCN(C)CC1` is lower in “Percent Effect” value: 7.911% for the first, 3.843% for the second.

Compared with `CN1CC2(CCN(C(=O)c3ccc4c(=O)n(C)cnc4c3)C2)OC1=O` (stereo not drawn), `Cc1cc(S(=O)(=O)NCc2cccc(C(=O)N3CCCC3)c2)c(C)s1` is higher in “Percent Effect” value: -9.693% for the first, 10.27% for the second.

First: COc1c(C2CCCN2Cc2csc(C(C)C)n2)c(C)nn1C (stereo not drawn)
Second: Cc1nc(CN2C[C@@H](NS(=O)(=O)N(C)C)[C@H](C(C)C)C2)cs1
The “Percent Effect” value of the first is higher: 4.743% for the first, -0.9733% for the second.

Going from `Cc1cccc(CN2C(=O)CCC23CCN(Cc2nccn2C)CC3)n1` to `Cc1cccc(CN2C(=O)CCC23CCN(Cc2ccoc2)CC3)n1`, the “Percent Effect” value rises from 88.13% to 102.5%.

Compared with `Cc1cccc(CN2C(=O)CC[C@@H]3[C@H]2CCN3Cc2nccn2C)n1.O=C(O)C(F)(F)F.O=C(O)C(F)(F)F.O=C(O)C(F)(F)F`, `Cc1cccc(Cn2c3c(ccc2=O)CCN(Cc2ccoc2)CC3)n1.O=C(O)C(F)(F)F.O=C(O)C(F)(F)F` is lower in “Percent Effect” value: 16.26% for the first, 0.1669% for the second.

First: CN1CC(=O)N(c2ccsc2)CC12CCN(Cc1nccn1C)C2 (stereo not drawn)
Second: O=C1CCC2(CCN(Cc3ccoc3)CC2)N1OCc1ccccc1F
The “Percent Effect” value of the first is higher: 2.996% for the first, -6.682% for the second.

Going from `Cn1cc(C#N)cc1C(=O)NC1(C#N)CCSCC1` to `OCCNC1CSCCc2ccccc21` (stereo not drawn), the “Percent Effect” value falls from -2.619% to -7.147%.

Going from `COCCN(Cc1nccs1)C(=O)c1cc(-c2ccc(C)s2)n[nH]1` to `COc1cccc(C(=O)N(C)C(C)c2c(C)n[nH]c2C)c1OC` (stereo not drawn), the “Percent Effect” value falls from -12.01% to -15.68%.

Compared with `Cc1nc(C)c(COc2ccc(S(=O)(=O)N(C)C)cc2)s1`, `Cc1nc(COc2ccc(S(=O)(=O)N(C)C)cc2)sc1C` is higher in “Percent Effect” value: 94.55% for the first, 104.7% for the second.

Compared with `CN(c1ccc(OCc2cnc(Cl)s2)cc1)S(C)(=O)=O`, `Cc1ncc(COc2ccc(N(C)S(C)(=O)=O)cc2)s1` is lower in “Percent Effect” value: 2.089% for the first, -0.05196% for the second.

Going from `Cc1nc(C)c(COc2ccc(N(C)S(C)(=O)=O)cc2)s1` to `COc1ccc(OCc2sc(C3(O)CCCNCC3)nc2C)cc1.Cl` (stereo not drawn), the “Percent Effect” value rises from -26.99% to -5.149%.

Compared with `Cc1noc(C)c1CNC(C)c1ccc(S(=O)(=O)N(C)C)cc1` (stereo not drawn), `CN(C)S(=O)(=O)c1ccc(OCCNCCn2cccn2)cc1` is higher in “Percent Effect” value: -12.9% for the first, 11.92% for the second.

First: CC(C)N1Cc2cccc(NCC(=O)N(C)C)c2C1
Second: CN(C)C(=O)CNC(CC(F)(F)F)c1ccc(Cl)cc1 (stereo not drawn)
The “Percent Effect” value of the first is lower: -13.34% for the first, 1.329% for the second.

Compared with `Cc1ccc(N2Cc3c(CN(C)C)nn(C)c3C2)nn1`, `Cc1ccc2cccc(C(=O)N3CCN(c4cccnn4)CC3)c2n1` is higher in “Percent Effect” value: -4.068% for the first, -2.333% for the second.

Compared with `O=C(O)C(F)(F)F.O=C(c1ccco1)N1CCc2c(COCC3CC3)cncc2C1`, `O=C(O)C(F)(F)F.O=C(c1ccsc1)N1CCc2c(COCC3CC3)cncc2C1` is higher in “Percent Effect” value: -15.15% for the first, -5.644% for the second.

Going from `CC(C)COCc1cncc2c1CCN(Cc1cnn(C)c1)C2.O=C(O)C(F)(F)F.O=C(O)C(F)(F)F` to `CC(C)COCc1cncc2c1CCN(C(=O)c1cscn1)C2.O=C(O)C(F)(F)F`, the “Percent Effect” value rises from -4.372% to 82.53%.

Compared with `O=C(O)C(F)(F)F.O=C(c1cscn1)N1CCc2c(COCC3CC3)cncc2C1`, `CCOCc1cncc2c1CCN(C(=O)c1cscn1)C2.O=C(O)C(F)(F)F` is higher in “Percent Effect” value: 89.35% for the first, 95.41% for the second.

Going from `Cc1ncsc1CN1C[C@@H]2COC[C@]2(C(=O)NC2CC(F)(F)C2)C1.O=C(O)C(F)(F)F` to `O=C(CC(F)(F)F)NC(c1ccc(Cl)cc1)c1ncon1` (stereo not drawn), the “Percent Effect” value falls from 20.27% to 11.91%.

First: CN(C)C(=O)N1C[C@@H]2CC[C@H](C1)N(C(=O)CCCn1cncn1)C2
Second: O=C(Cc1ccc2c(c1)CCO2)Nc1ccc(-n2cncn2)nc1
The “Percent Effect” value of the first is lower: -23.9% for the first, -5.052% for the second.

Going from `O=C(NCc1cccc(F)c1)c1cccc(C(=O)N2CCCC2)n1` to `Cc1cc(F)ccc1CNCc1cccc(C(=O)N2CCCC2)c1`, the “Percent Effect” value rises from 8.268% to 100.5%.

Compared with `Cc1cc(F)ccc1S(=O)(=O)NCc1cccc(C(=O)N2CCCC2)c1`, `Cc1ccc(F)cc1S(=O)(=O)NCc1cccc(C(=O)N2CCCC2)c1` is higher in “Percent Effect” value: 0.7357% for the first, 74.77% for the second.

Going from `Cc1ccc(F)c(S(=O)(=O)NCc2cccc(C(=O)N3CCCC3)c2)c1` to `O=C(c1cccc(CNC/C=C/c2ccccc2)c1)N1CCCC1`, the “Percent Effect” value falls from 126.7% to -7.138%.

First: O=C1[C@@H]2CCN(CC3CCOCC3)C[C@@H]2OCCN1c1ccccc1
Second: O=C([C@@H]1COC[C@H]2CN(CC3CCCC3)C[C@H]21)N1CCOCC1
The “Percent Effect” value of the first is lower: -22.15% for the first, -6.22% for the second.

Going from `Cc1n[nH]cc1CNC1(c2ccc(Br)cc2)CC1` to `O=C(Cc1ccc2c(c1)OCC2)Nc1nc[nH]n1`, the “Percent Effect” value rises from -6.578% to 104.4%.

First: Nc1cc2c(nn1)CCN(C(=O)Cc1ccc3c(c1)CCO3)C2
Second: O=C(Cc1ccc2c(c1)OCC2)Nc1nn[nH]n1
The “Percent Effect” value of the first is lower: 8.586% for the first, 216.7% for the second.

First: O=C(Cc1ccc2c(c1)OCO2)N[C@@H]1CCNC[C@H]1O
Second: Cc1ccc(CN(CC(=O)NCC2CCOC2)c2ccc(F)cc2)o1 (stereo not drawn)
The “Percent Effect” value of the first is higher: -5.906% for the first, -9.674% for the second.

Compared with `O=C(Nc1ccc2ncccc2c1)C1CC(=O)N(Cc2ccccn2)C1` (stereo not drawn), `CC(=O)Nc1cnc(Oc2ccccc2F)nc1` is higher in “Percent Effect” value: -4.026% for the first, -1.763% for the second.

First: Cc1ccc(C(NC(=O)CCNC(=O)c2ccoc2)C(F)(F)F)cc1 (stereo not drawn)
Second: Cc1nc(Oc2ccccc2F)sc1C(=O)O
The “Percent Effect” value of the first is lower: 20.44% for the first, 91.89% for the second.

Compared with `COc1cccc(CNCc2c(C)nc3sc(C)cn23)c1OC`, `COc1cccc(Oc2nc(C)c(C(=O)O)s2)c1OC` is higher in “Percent Effect” value: -11.36% for the first, 116.8% for the second.

Going from `Cc1ccc2cccc(Oc3nc(C)c(C(=O)O)s3)c2n1` to `Cc1nc(-c2ccc(Cl)s2)sc1C(=O)O`, the “Percent Effect” value falls from 111% to 9.091%.
